Assay results: PubChem BioAssay AID1626 (SRMLSC, 2009)
The whole screen tested about 220,000 compounds, of which about 2,000 (0.91%) were called active. Another 2% or so got no clear call; they are omitted. Only a sample is shown. Potency and affinity values are given separately. Values without a mark were called inactive. Rule as the data show it: inconclusive = inhibition above about 80% without an active follow-up result; inactive = below that; test concentration not stated here.

Experiment: M. tuberculosis H37Rv growth inhibitors, H37Rv strain (AID 1626);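 also: bacteria incubated seven days before Alamar blue readout; 0% = bacteria only wells and 100% = bacteria with antibiotic wells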
Settings: active compounds read high, concentration not given here

Row | SMILES | inhibition
1 | COCCCNC(=S)N(Cc1ccccc1)Cc1nc2ccccc2c(=O)[nH]1 | -7.77%
2 | NC(=O)C(=CNc1nc(-c2ccc(Cl)c(Cl)c2)cs1)C(N)=O | -3.81%
3 | OC1=C(O)c2nc3cc(C(F)(F)F)ccc3nc21 | -3.35%
4 | COc1ccc(NCc2ccc([N+](=O)[O-])s2)c(OC)c1 | 79.8%
5 | COc1cccc(NCc2ccc([N+](=O)[O-])s2)c1 | 15.2%
6 | COC(=O)c1ccc(NC(=O)c2ccc(NC(=O)C3CCCO3)cc2)cc1 (stereo not drawn) | 10.1%
7 | CCCCNS(=O)(=O)c1ccc(NC(=O)C2CCCO2)cc1 (stereo not drawn) | 6.1%
8 | COC(=O)c1ccc(NC(=O)C2C3C=CC(O3)C2C(=O)O)cc1 (stereo not drawn) | -12.1%
9 | CCOC(=O)c1cc(NC(=O)C2CCCO2)cc(C(=O)OCC)c1 (stereo not drawn) | 3.41%
10 | CC(C)COC(=O)c1ccc(NC(=O)C2C3C=CC(C3)C2C(=O)O)cc1 (stereo not drawn) | 58.1%
11 | COC(=O)c1ccc(NC(=O)C2CCCO2)cc1 (stereo not drawn) | -10.3%
12 | NC(=O)c1ccc(NC(=O)C2CCCO2)cc1 (stereo not drawn) | -8.76%
13 | CCCCNC(=O)c1ccc(NC(=O)C2CCCO2)cc1 (stereo not drawn) | 0.89%
14 | Cn1ncc(C#N)c1NC(=O)C1CC(c2ccc(Cl)c(Cl)c2)=NO1 (stereo not drawn) | -5.17%
15 | COC(=O)c1[nH]c2ccccc2c1NC(=O)CN1CC(C)OC(C)C1 (stereo not drawn) | -0.75%
16 | CCOC(=O)N1CCN(C(=O)Cc2ccc(C)cc2)CC1 | -3.57%
17 | CN(C)C(CNC(=S)Nc1ccccc1Cl)c1cccnc1 (stereo not drawn) | 7.94%
18 | CCCCOC(=O)c1ccc(NC(=O)C(=O)NCC2CCCO2)cc1 (stereo not drawn) | 34.8%
19 | CCOC(=O)c1ccc(NC(=O)C(=O)NCC2CCCO2)cc1 (stereo not drawn) | 65.4%
20 | COc1ccc(Br)c2oc(S)cc(=O)c12 | -4.76%
21 | CCN(CC)C(=O)C1CCCN(Cc2ccc(F)c(F)c2)C1 (stereo not drawn) | -6.74%

Row | SMILES | inhibition
22 | CCC(CC)C(=O)Nc1ccc([N+](=O)[O-])cn1 | 1.14%
23 | CCCc1nc(SCC(=O)Nc2cc(C)on2)c2c(=O)n(C)c(=O)n(C)c2n1 | 5.55%
24 | Cn1c(CNc2ccccc2)nc2ccccc21 | 5.08%
25 | Cc1ccc(NCc2nc3ccccc3n2C)cc1 | 6.89%
26 | CN(C)c1ccc(-c2nc3ccccc3n2C)cc1 | -2.73%
27 | Cn1c(Cl)nc2ccccc21 | -1.9%
28 | CCCCn1c(/N=C/c2ccc(N(C)C)cc2)nc2ccccc21 | -13.8%
29 | Cc1cccc(NCc2nc3ccccc3n2C)c1 | -0.92%
30 | CC(=O)Nc1nc(=S)n(-c2ccccc2)[nH]1 | -1.91%
31 | COC(=O)C1CCN(C(=O)COC(=O)CC(NC(C)=O)c2ccccc2)CC1 (stereo not drawn) | -3.65%
32 | Fc1cccc2sc(N3CCCCC3)nc12 | -9.23%
33 | COc1ccccc1NC(=O)CCc1nc(-c2ccccc2F)no1 | 2%
34 | O=C(NC1=NC2CCCCC2N1)c1ccccc1 (stereo not drawn) | 1.79%
35 | Cc1ccc(O)c(C2=Nc3ccccc3N=C(c3cccc([N+](=O)[O-])c3)C2)c1 | 3.86%
36 | Cc1ccc(C2=Nc3ccccc3N=C(c3ccc([N+](=O)[O-])cc3)C2)c(O)c1 | 0.53%
37 | CCc1cccc(CC)c1NC(=S)Nc1cccc(Cl)c1Cl | 2.37%
38 | CCCn1nc(C(=O)Nc2nc3ccccc3[nH]2)c2ccccc2c1=O | 59.6%
39 | CCCCCn1c(=O)c(-c2nc3ccccc3[nH]2)c(O)c2ccccc21 | 52.9%
40 | CCn1c(=O)c(-c2nc3ccccc3[nH]2)c(O)c2ccccc21 | 43.3%
41 | CCn1c(=O)c(C(=O)Nc2ccccn2)c(O)c2ccccc21 | -3.43%
42 | CC1Cc2ccccc2N1C(=O)c1ccc(N2CCCC2)c([N+](=O)[O-])c1 (stereo not drawn) | 4.46%

Row | SMILES | inhibition
43 | CCN(C(=O)CSc1nc(-c2ccccc2)c(-c2ccccc2)[nH]1)C1CCS(=O)(=O)C1 (stereo not drawn) | 0.12%
44 | CSc1ncccc1C(=O)OCC(=O)N(CC(C)C)C1CCS(=O)(=O)C1 (stereo not drawn) | -5.78%
45 | CCCn1c(SCC(=O)Nc2ccc(OC)cc2[N+](=O)[O-])n[nH]c1=O | 1.11%
46 | O=C1Nc2ccccc2N(O)N1c1ccc(Cl)cc1 | -3.86%
47 | O=C(C1=C[C@@H](C2CC2)C[C@@H](OCc2ccc(CO)cc2)O1)N1CCN(Cc2ccccc2)CC1 | 0.13%
48 | O=C(CCC(=O)N1CCN(c2ccccn2)CC1)Nc1nnc(C(F)(F)F)s1 | -6.15%
49 | COc1ccccc1N1CCN(C(=O)COc2ccc(S(=O)(=O)NC(C)(C)C)cc2)CC1 | 0.98%
50 | CN1CC=C(c2c[nH]c3ccccc23)CC1 | -7.46%
51 | O=C(Nc1ccc2c(c1)OCO2)c1ccc(Br)s1 | 9.98%
52 | CC(=O)Nc1nnc(-c2ccco2)o1 | 0.62%
53 | O=C(Nc1nnc(-c2ccco2)o1)c1ccc(S(=O)(=O)N2CCCC2)cc1 | 41.6%
54 | CCN(c1ccccc1)S(=O)(=O)c1ccc(C(=O)Nc2nnc(-c3ccco3)o2)cc1 | 61.3%
55 | O=C(Nc1nnc(-c2ccco2)o1)c1ccc(N2C(=O)CCC2=O)cc1 | -1.43%
56 | Cc1nn(-c2ccccc2)c(C)c1C(=O)Nc1ccc(N2CCOCC2)cc1 | -4.12%
57 | O=C(Nc1nnc(-c2ccco2)o1)C1CC1 | 4.4%
58 | CN(C)S(=O)(=O)c1ccc(C(=O)Nc2nnc(-c3ccco3)o2)cc1 | -14.7%
59 | CCC(=O)Nc1nnc(-c2ccco2)o1 | 10.2%
60 | COCCCNC(=O)CN(c1cc(Cl)ccc1OC)S(=O)(=O)c1ccc(C)c([N+](=O)[O-])c1 | -9.07%
61 | O=C(c1ccco1)N1CCN(c2ccc(S(=O)(=O)N3CCCC3)cc2)CC1 | -12.6%
62 | Cc1ccc(NCCNc2ccc(C)cc2)cc1 | 5.4%
63 | C[N+](C)(CC#Cc1ccccc1)CC(=O)c1ccc(Cl)cc1 | 0.9%
